Mdm2 MdmX PPI = inhibitors of human Mdm2-MdmX association, primary screen, cell-based, luminescence, split luciferase, SaOS-2, uHTS. Protein Mdm4 (Homo sapiens) + E3 ubiquitin-protein ligase Mdm2 (Homo sapiens), …. SaOS-2 split-luciferase Mdm2/MdmX complementation. inhibition, % at 8 µM. 3% of 330,000 active. AID 485346, 2010;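 active means inhibition of at least 50% at 8 µM in the primary screen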
Target sequence (O15151 whole entry, looked up): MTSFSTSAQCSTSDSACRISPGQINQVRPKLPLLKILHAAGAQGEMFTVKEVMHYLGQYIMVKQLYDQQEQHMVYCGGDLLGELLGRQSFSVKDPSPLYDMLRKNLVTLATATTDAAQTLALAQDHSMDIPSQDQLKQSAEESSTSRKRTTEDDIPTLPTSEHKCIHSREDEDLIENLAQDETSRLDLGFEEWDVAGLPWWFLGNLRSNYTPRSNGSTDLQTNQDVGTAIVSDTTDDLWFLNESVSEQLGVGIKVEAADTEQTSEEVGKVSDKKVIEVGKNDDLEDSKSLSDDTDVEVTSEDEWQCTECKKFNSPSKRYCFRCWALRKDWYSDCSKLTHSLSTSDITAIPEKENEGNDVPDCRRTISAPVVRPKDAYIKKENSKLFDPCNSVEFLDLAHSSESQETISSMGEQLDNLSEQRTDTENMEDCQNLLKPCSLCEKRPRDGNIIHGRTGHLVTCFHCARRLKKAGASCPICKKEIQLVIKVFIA
Target sequence (Q00987 whole entry, looked up): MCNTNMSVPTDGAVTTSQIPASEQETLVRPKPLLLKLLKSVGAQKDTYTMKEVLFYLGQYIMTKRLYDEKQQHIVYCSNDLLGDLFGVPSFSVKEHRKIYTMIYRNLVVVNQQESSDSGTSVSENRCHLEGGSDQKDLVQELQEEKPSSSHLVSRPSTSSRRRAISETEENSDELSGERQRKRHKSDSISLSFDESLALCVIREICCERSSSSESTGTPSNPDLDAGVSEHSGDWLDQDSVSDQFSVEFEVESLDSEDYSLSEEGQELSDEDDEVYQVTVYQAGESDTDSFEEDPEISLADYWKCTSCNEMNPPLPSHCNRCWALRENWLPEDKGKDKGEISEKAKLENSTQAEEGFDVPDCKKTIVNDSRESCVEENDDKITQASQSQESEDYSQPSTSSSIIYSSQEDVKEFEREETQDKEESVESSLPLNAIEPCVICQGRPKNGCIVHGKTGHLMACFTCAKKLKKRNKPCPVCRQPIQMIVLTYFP
Jurkat NFkB inh = inhibitors of induced NF-kB luciferase reporter, primary screen, TCR NF-kB activation inhibitor project, cell-based, luminescence, uHTS | Jurkat, PMA/ionomycin-induced NF-kB luciferase reporter | inhibition, % at 4 µM | 0.53% of 330,000 active | AID 435003, 2010; in the data active means inhibition above about 50%
Beta cell apopt = inhibitors of cytokine-induced beta cell apoptosis, primary screen, luminescence. INS-1E cytokine-induced death, ATP luminescence, 48 h; percent of positive-control rescue, neutral wells zero. protection from apoptosis, % (test concentration not listed). 0.8% of 300,000 active. AID 435005, 2010;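 active means Every replicate reaches about 75%, or at least half do and their mean reaches it too, limit read from the data; inconclusive means At least half of replicates reach the limit but their mean does not; inactive means Under half of replicates reach the limit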;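 further: 0% = cytokine-treated negative control wells and 100% = positive control rescue; higher means more ATP so stronger rescue from cytokine killing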
A1 inh = caspase 3/7 activation in MEF A1-2A-BIM cells, primary screen, A1 inhibitor project, cell-based, luminescence, HTS; 0.066% of 330,000 active; Caspase-Glo 3/7 luminescence, 3 h; percent of clofoctol response, vehicle zero; caspase activation, % (no concentration beside the values);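 active means over half of replicate activation scores above 10%, or exactly half above 10 with the replicate mean above 10; inconclusive means replicate mean below 10 yet half the replicates above 10; inactive means over half of replicates below 10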
NTR1 ag = agonists of human NTR1, primary screen, imaging, U2OS cells, beta-arrestin-GFP, high content | Neurotensin receptor type 1 (Homo sapiens), P30989 | NTR1-U2OS beta-arrestin-GFP spot imaging, agonist mode | activation, % at 20 µM | 0.17% of 330,000 active;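 active means activation at or above 40% of the spot to cytoplasm intensity ratio, with at least 20 cells analyzed; inconclusive means wells under 20 cells, flagged as cytotoxic or low count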;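 further: 0% = DMSO without peptide and 100% = 100 nM NTR1 peptide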
697 NFkB inh = inhibitors of PMA/ionomycin-induced NF-kB reporter, 697 cells, primary screen, B-cell NF-kB inhibitor project, cell-based, luminescence, uHTS; 697 B-cell NF-kB luciferase reporter, 16 h; inhibition, % at 4 µM; 0.33% of 330,000 active; AID 435022, 2010; in the data active means inhibition above about 35%
Mdm2-MdmX conf = Mdm2-MdmX complex disruptors, retested hits, confirmation, luminescence, single concentration; shares compounds with Mdm2 MdmX PPI; Mdm2-MdmX binding, luminescent assay; inhibition, % at 8 µM; 55% of 10,000 active; AID 489028, 2010; in the data active means inhibition above about 40%
Full FLuc ctr = full-length luciferase signal inhibition, confirmation, counter-screen for Mdm2/MdmX interaction inhibitor project, cell-based, single concentration, SaOS-2; shares compounds with Mdm2 MdmX PPI; SaOS-2 full-length luciferase counterscreen, luminescence; inhibition, % at 8 µM; 77% of 6,200 active;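 active means mean inhibition at 8 µM reaching about 37%, which flags the compound as non-specific, limit read from the data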;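 further: p53-null SaOS-2 cells with luciferase driven by a doxycycline-inducible promoter; compound on cells about two nights before reading with doxycycline added after day one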
Active calls of the source: *; u = inconclusive; x = not tested or not shown. Hits are enriched below; roughly 3.8% of the tested compounds scored in any of these assays.

SMILES | Mdm2 MdmX PPI | Jurkat NFkB inh | Beta cell apopt | A1 inh | NTR1 ag | 697 NFkB inh | Mdm2-MdmX conf | Full FLuc ctr
COCCNC(=O)Cc1c(C)c2c(cc(C)c3c(C(C)(C)C)coc32)oc1=O | 67* | 9 | 29 | 1 | 4 | -42 | 44* | 64*
CCC(/C=C1\Sc2ccc(OC)cc2N1CCO)=C\c1sc2ccc(OC)cc2[n+]1CCO | 72* | -1 | 43 | -2 | 0 | 2 | 22 | x
CN1CCN(c2ccc(Nc3ccnc4cc(Cl)ccc34)cc2)CC1 | 78* | -15 | 11 | 0 | 0 | 8 | 40 | 51*
CN(CC(=O)Nc1cccc(F)c1)C(=O)c1cccc(S(=O)(=O)N2CC3(C)CC2CC(C)(C)C3)c1 (centres undefined) | 18 | 2 | -6 | 0 | 3 | -5 | x | x
C#CCOCCOCCOCCNc1nc(N2CCN(C(=O)CCCCCCCCCCNC(=O)Cn3cc(C[C@@H](C)O)nn3)CC2)nc(N2CCN(C(=O)CCCCCCCCCCNC(=O)Cn3cc(C[C@@H](C)O)nn3)CC2)n1 | 16 | 9 | 22 | 1 | 2 | -5 | x | x
CCOc1ccc(C(=O)O/N=C(\N)c2ccccn2)cc1 | 95* | 13 | -5 | 1 | 0 | -160 | 86* | 33
C/C(=N\NC(=O)c1nnn(-c2nonc2N)c1CN1CCc2ccccc21)c1ccccc1O | 69* | 9 | 92* | 0 | 4 | -31 | 67* | 31
Nc1c(C(=O)CSc2nccn2-c2cccc(F)c2)c(=O)[nH]c(=O)n1C1CC1 | 11 | -3 | -4 | -1 | -1 | 5 | x | x
Nc1[nH]n2c(=O)cc(-c3ccccc3)nc2c1N=Nc1ccccc1 | 58* | -1 | 45 | 0 | 1 | 6 | 47* | 43*
CCn1c(Oc2ccccc2C)nc2c1c(=O)n(C)c(=O)n2C | 57* | -5 | x | 0 | 0 | -26 | 42* | 43*
COC(=O)c1c(NC(=O)c2nc3ccccc3s2)sc2c1CC(C)(C)NC2(C)C | 98* | 0 | x | 1 | 24 | -13 | 64* | 53*
CCCN(CC(=O)Nc1cc(Cl)ccc1Cl)C(=O)c1ccc(N2CCCC2=O)cc1 | 7 | -1 | 6 | 1 | 2 | -18 | x | x
CC(Oc1cccc(Cl)c1)C(=O)N1CCCN(C)CC1 (centres undefined) | 6 | 5 | 1 | 0 | 0 | -12 | x | x
Oc1ccc(/C=N/N2CCN(C3c4ccccc4-c4ccccc43)CC2)cc1 | -26 | -8 | -5 | 0 | 38 | 18 | x | x
Cc1cc(C)nc(SCC(=O)NC2CCCCC2C)n1 (centres undefined) | 8 | 6 | x | 0 | 0 | -8 | x | x
CNC[C@H](CC1CCCCC1)NC[C@H](CO)NCC1(c2ccccc2)CC1 | 86* | 3 | 6 | 0 | 0 | 9 | 58* | 45*
Cc1ccc(NC(=O)C(=Cc2ccc(C(=O)O)cc2)C(=O)Nc2ccc(C)cc2C)c(C)c1 | 100* | 32 | 71 | 0 | 1 | -137 | 99* | 52*
COCCOc1ccc(C(F)(F)F)cc1NC(=O)COC(=O)C1=COCCO1 | -1 | -23 | 2 | 0 | 0 | -25 | x | x
O=C(CNC(=O)c1ccc(F)cc1)NCc1ccc(S(=O)(=O)N2CCOCC2)cc1 | 23 | -4 | x | x | 1 | 0 | x | x
CN(CC(=O)Nc1ccc(Cl)cc1)C(=O)CCc1nc2sc3c(c2c(=O)[nH]1)CCCC3 | 86* | -14 | 3 | -1 | 1 | -3 | 50* | 96*
Cc1ccc(-c2nc3cccnc3s2)cc1NC(=O)C1c2ccccc2Oc2ccccc21 | 70* | -3 | x | x | 1 | -31 | 10 | x
COc1ccc(-n2nc(C(=O)Nc3nc4ccc(OC)cc4s3)c3ccccc3c2=O)c(OC)c1 | 77* | 4 | -15 | 1 | 11 | 3 | 21 | x
CC(C)C[C@@H](C(=O)NCC1CCCO1)N1C(=O)N2CCc3c([nH]c4ccccc34)[C@@]2(C)C1=O (some centres undefined) | 2 | 5 | -1 | -1 | -2 | -36 | x | x
Cc1ccc(NC(=O)c2ccc([N+](=O)[O-])s2)cc1S(=O)(=O)N1CCOCC1 | 65* | 8 | -8 | 0 | 4 | 3 | 25 | x
Clc1ccc2c(NNc3ccccc3Cl)ccnc2c1 | 39 | 18 | -3 | -1 | 4 | -14 | x | x
SMILES | Mdm2 MdmX PPI | Jurkat NFkB inh | Beta cell apopt | A1 inh | NTR1 ag | 697 NFkB inh | Mdm2-MdmX conf | Full FLuc ctr
c1ccc(C[C@H]2CN=C(Nc3ccccc3)N2CCC2CCCC2)cc1 | 45 | -2 | 9 | 2 | -5 | -28 | x | x
CCC(=O)N(c1nnc(SCC(=O)NN2C(=O)NC3(CCCCC3)C2=O)s1)C1CC1 | -10 | -2 | -2 | 1 | 0 | 6 | x | x
CCc1cc(CNC(=O)c2ccc(OC3CCN(C(C)=O)CC3)c(OC)c2)on1 | -10 | -3 | 0 | 0 | -1 | 9 | x | x
Cc1cc(-c2nnc3n2N=C(c2ccc(-c4ccccc4)cc2)CS3)n[nH]1 | 70* | 3 | -5 | -1 | 26 | 9 | 12 | x
CN(C(=O)CSc1cc(C(=O)c2nccn2C)c2ccccc2n1)c1ccccc1 | 53* | 8 | 106* | 1 | 6 | 25 | 63* | 81*
COc1ccc(NS(=O)(=O)c2cccc(NC(=O)c3ccc(S(=O)(=O)N4CCCCCC4)cc3)c2)cc1 | 53* | 47 | 100* | -1 | 0 | -5 | 33 | x
CCOc1ccc(C(=O)Nc2sc3c(c2C(=O)OC)CC(C)(C)NC3(C)C)cc1 | 78* | 18 | -9 | -1 | 0 | -15 | 48* | 60*
Cc1[nH]nc2ncc(C(=O)c3ccccc3O)cc12 | 81* | 19 | -25 | 0 | -1 | -4 | 81* | 30
O=C(N[C@H]1C/C=C\C[C@H](CC(=O)N(CCO)Cc2ccccc2)C(=O)N[C@@H](c2ccccc2)COC1=O)OCC1c2ccccc2-c2ccccc21 | 9 | -3 | x | x | -1 | -11 | x | x
CCCC(=O)NC(c1ccc2c(c1)OCO2)c1cc(Cl)c2cccnc2c1O (centres undefined) | 76* | 8 | 85* | -1 | 1 | -10 | 72* | 21
N/C(=N\N=C/c1ccc(F)cc1)N/N=C\c1ccc(F)cc1 | 60* | -13 | 8 | 1 | 6 | -6 | 4 | x
CCOC(=O)N1CCN(C(=O)CSc2nc(=O)n3ccc(C)cc3n2)CC1 | 15 | 8 | x | 1 | 0 | 20 | x | x

Screens deposited in PubChem by several laboratories.
